# Screening results deposited in PubChem by National Center for Advancing Translational Sciences (NCATS).
# The entries come from a sample that favours hits as a whole.
# Pf Dd2 inh: Plasmodium falciparum Dd2 growth inhibition | AID 1347417 | P. falciparum Dd2 growth, SYBR Green, 72 h | 4.3% of 120,000 active | Potency, µM (doses to about 28.9 µM), inactives show at the top dose activity, negative = inhibition, hits mostly inhibitors; active = well fitted inhibition curve with a large enough effect;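 note: plate controls were DMSO vehicle for no effect and reference drug for full effect; nearly all actives have a fitted effect of over 65% in size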
#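 Readout: SYBR Green fluorescence, 485 nm excitation, 535 nm emission, after ~16 h lysis at 37C. Before that, Dd2-infected red cells (2.5% hematocrit) grew 72 h with compound, 29 uM top final concentration.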
# Starred values were filed as active, the others as inactive; i = inactive; [ ] = remark or other dose. Potency is the fitted concentration of half-maximal effect.
SMILES,Pf Dd2 inh
Cc1ccsc1C(=O)N1CCN(c2cc(-c3ccc(Cl)cc3)[nH]n2)CC1,-0.4%
COC(=O)[C@@H]1Cc2ncn(C(C)C)c2CN1S(=O)(=O)c1ccccc1,-8.2%[44.1 µM]
Cc1cccc(C(C(=O)N2CCC(CCn3ccnc3C)CC2)N(C)C)c1 (centres undefined),7.94µM*
Cc1ccc(CCNc2ncnc3onc(-c4ccc(F)cc4)c23)cc1,106.4%
CCN1CCCN(S(=O)(=O)CC)CC12CCOCC2,-29.1%
O=Cc1ccc(-c2ccc(F)cc2)cc1,18.0%[44.1 µM]
CCc1ccccc1S(=O)(=O)N1CCC(N(C(=O)COC)C2CCOCC2)CC1,-19.9%
CS(=O)(=O)N1CCc2n[nH]c(=O)n2CC1,4.8%
CC(=O)Nc1ccc(CN2CCC3(CC2)CC(=O)c2ccc(Cl)cc2O3)cc1,i
CNS(=O)(=O)c1ccc(CCC(=O)N2CC[C@H]3CC[C@@H](C2)N3)cc1,0.0%
O=C(NC1CCCCCC1)c1ccc2c(c1)sc1nc(-c3ccc(F)cc3)cn12,5.8%
Cc1nn2c(c1-c1ccccc1OCc1ccccc1)N(Cc1nccn1C)CCC2,i
CCS(=O)(=O)N1CCC(Cc2ncc(C)n2Cc2ccccc2)C1 (centres undefined),11.2µM*
CCOC(=O)C1CCCN(S(=O)(=O)c2cc3c4c(c2)CC(=O)N4CCC3)C1 (centres undefined),-8.7%
COc1ccc(-c2c(C)c3ccc(O)c(CN4CCCC4)c3oc2=O)cc1,3.16µM*
Cc1nn(-c2ccc(C(C)(C)C)cc2)c(C)c1[C@@H]1C=C[C@@H](NC(=O)c2cccs2)C1,-7.4%[44.1 µM]
Cn1ccnc1CN1CCNc2cc(Nc3ccccc3)ncc2C1,i
CN(C)C(=O)N1CCC2(C1)C(=O)N(CCc1ccccc1)c1ccccc12 (centres undefined),-18.8%
COc1ccc(CN2CCn3c(nn(-c4ccc(C(F)(F)F)cc4)c3=O)C2)cc1,-6.5%
CCOc1ccc(CC(=O)NC2CCN(c3cc(-c4cccs4)[nH]n3)C2)cc1 (centres undefined),-0.5%
CCn1ccnc1CN(C)Cc1cn(C)nc1-c1ccc(Oc2ccccc2)cc1,-3.6%
Cc1nn(C)cc1CN(C)CC1(O)CCCN(Cc2ccc(F)cc2)C1=O (centres undefined),i
Cc1nn(Cc2ccccc2)c(C)c1[C@@H]1C=C[C@@H](NC(=O)Nc2cccc(C#N)c2)C1,i
CCc1ccccc1NC(=O)CCn1nc(C)c2c(C)n(-c3ccccc3)nc2c1=O,-24.5%
COc1cccc(CC(=O)N[C@@H]2C[C@H](Cn3cc(CN(C)C)nn3)[C@@H](O)[C@H]2O)c1,5.2%
SMILES,Pf Dd2 inh
COc1ccc(CCN2CCCC(CN(C)C(=O)c3cnn(C(C)C)c3)C2)cc1 (centres undefined),i
O=C(NCCCN1CCCc2ccccc21)C1Cn2cccc2C(=O)N1Cc1cccnc1 (centres undefined),8.91µM*
COc1ccc(C(=O)NCCn2cc(SCC(=O)Nc3ccc(F)cc3)c3ccccc32)cc1,i
CN(C)[C@@H]1CN(C(=O)c2ccc(C#N)cc2)CC[C@]1(O)c1ccccc1,i[5.79 µM]
O=C(NCC(c1cccnc1)N1CCOCC1)C(=O)Nc1ccc(Cl)cc1 (centres undefined),-13.7%
CCCN(CCC)CCCNC(=O)c1cn(CC)c2ccc(S(=O)(=O)N3CCc4ccccc4C3)cc2c1=O,-17.8%
NCc1ccc(-c2ccc(F)cc2)cc1,10µM*
CCN1c2cc(C(=O)NCc3ccc(SC)cc3)ccc2C(=O)N2CCCCC21 (centres undefined),-21.2%
O=C(O)CSc1c2c(nc3cc(C(=O)Nc4ccc(F)c(Cl)c4)ccc13)CCC2,-27.0%
CCC(=O)N1CCCN(CC)C2(CCOCC2)C1,-14.7%
COc1ccc(CNC(=O)C[C@@H]2CCNC[C@@H]2Cc2cc(-c3ccc(C(C)(C)C)cc3)on2)cc1,-17.8%
Cc1ccc(-c2nc(CNC(=O)[C@@H]3CCC[C@H](N)C3)[nH]c2-c2ccccn2)cc1,10µM*
O=C(c1ccc2c(c1)N(Cc1ccccc1Cl)C(=O)c1ccccc1S2)N1CCCC1,i
CCc1ccc(C(=O)c2cn(CC(=O)Nc3cc(OC)cc(OC)c3)c3ccc(CC)cc3c2=O)cc1,21.6%
COc1cccc(C(=O)c2sc(Nc3ccc(F)c(Cl)c3)nc2N)c1,i
CNC(=O)N1CCC(Cc2noc(-c3ccncc3)n2)C1 (centres undefined),23.0%
O=C(NCCCn1ccnn1)c1cccc(S(=O)(=O)N2CCOCC2)c1,1.1%
CCn1cc2nc(SCc3cc(C)ccc3C)n(Cc3ccc(C)cc3)c(=O)c2n1,10µM*
COc1ccc2c(c1)OCC(CNC(=O)CN1CCOCC1)C2 (centres undefined),-6.0%
COC1C(=O)N(CC2CC2)C12CCN(S(=O)(=O)c1cccc3cccnc13)CC2 (centres undefined),-7.5%
COc1ccc(F)cc1-c1ccccc1CN,10µM*
COc1cc(CN2CCN(c3ccc(C#N)cn3)CC2CCO)cc(OC)c1 (centres undefined),-23.0%
Cc1ccc(N2CCN(C(=O)C3CCCN(c4cnc5nccnc5c4)C3)CC2)cc1 (centres undefined),i
COc1cc(Cl)c(C)cc1NC(=O)c1cn(C2CCCC2)c(=O)c2c1c1ccccc1n2C,-10.3%
O=C(O)CCCC(=O)N1Cc2ccccc2CC2(CCCN(Cc3ccccc3)C2)C1 (centres undefined),-1.9%
SMILES,Pf Dd2 inh
CCOc1ccc(CCNC(=O)c2ccc(-n3c(C)cc4c3CCC(C)C4)cc2)cc1OCC (centres undefined),8.91µM*
NC(=O)C1CCN(C(=O)c2ccc3c(c2)N(Cc2cccc(Cl)c2)C(=O)c2ccccc2S3(=O)=O)CC1,21.9%
Cc1noc([C@@H]2CN(Cc3ccccc3)C[C@H]2CO)n1,-5.1%
CCN1CCN(C2(C(=O)N3CCC(OC)CC3)Cc3ccccc3C2)CC1,i
Cc1noc(C)c1CC(=O)NCCc1noc(-c2cccnc2)n1,13.7%
COc1ccc(CNC(=O)c2cc3cn(C4CC4)cc3s2)cc1OC,i
Cc1cc(OCC(=O)Nc2cc(-c3nc4ncccc4o3)ccc2C)ccc1Cl,10µM*
CCc1ccccc1NC(=O)Cn1c(-c2ccccc2)nc(C)cc1=O,-3.8%
CCOC(=O)C1CCN(C(=O)c2cc3ccc4cccnc4c3[nH]2)CC1,15.6%
COc1ccc(C(=O)N2CCN(Cc3cn(-c4ccccc4)nn3)CC2)cc1,i
CCn1ccc(C(=O)N2CCC(N3C(=O)C(O)C34CCCCC4)CC2)n1 (centres undefined),-6.3%
COCc1cc(C[C@@H]2CC[C@H](O)[C@@H](CN(C(=O)Nc3ccccc3OC)C(=O)Nc3ccccc3OC)O2)no1,i
O=C1NCCCCCN(C(=O)c2ccsc2)[C@H]2CCC[C@@H]12,i
COc1ccc(F)c(CN2CCCC(O)(CN3CCC(C(C)C)CC3)C2=O)c1 (centres undefined),-10.0%
CC(C)NC(=O)c1cnc2c(c1)N(C(=O)Cc1ccc(C(C)C)cc1)CCC2,i
Cc1ccc(N2C(=O)[C@@H]3C[C@@H](NC(=O)c4cccn4C)CCN3C2=O)cc1,i
CCOc1ccc(-c2nnc(SCC(=O)Nc3ccc(C)cc3Cl)o2)cc1,13.5%
c1ccc2c(N3CCN(Cc4cc5n(n4)CCNC5)CC3)nsc2c1,-7.7%
Cn1ncc2c(C(=O)NCCc3ccc(Cl)cc3)cc(-c3ccc([S+](C)(=O)[O-])cc3)nc21,-19.4%
COc1ccc(CN2CCC(CO)(CN3CCCC3)CC2)cc1OC,-14.1%
CC(=O)Nc1cccc(-c2cc(-c3ccncc3)c3cncn3c2)c1,i
COc1ccc(NC(=O)c2ccc3c(c2)N(Cc2cccc(Cl)c2)C(=O)c2ccccc2S3=O)cc1Cl (centres undefined),3.16µM*
